Assay outcomes deposited in PubChem by several laboratories.
Calb FLC = C. albicans growth modulation with fluconazole; AID 1979; hit rate 0.57% among 300,000; growth inhibition, % (concentration not given with the values); C. albicans CaCi-2 (fluconazole-resistant clinical isolate) + fluconazole, Alamar Blue growth, 48 h;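 active means growth inhibition above about 58% in most replicates, limit read from the data, passing the limit was not always enough; inconclusive means exactly half the replicates above a set limit; inactive means most replicates below a set limit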;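 further: all wells also contain fluconazole at 8 µg/ml as a sub-toxic cotreatment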
SUMO Mot1 rescue = SUMOylation pathway inhibition by Mot1-301 growth rescue | hit rate 1% among 320,000 | S. cerevisiae Mot1-301 growth rescue, ATP luminescence, 38.5C; percent above DMSO median, 100 means doubled | growth rescue, % at 18.8 µM;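 active means every valid replicate shows activation above 250% relative to neutral control wells; inactive means the rest, any valid replicate at or below 250%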
ATG4B inh = blocks human ATG4B protease cleavage of LC3 substrate. inhibition, % at 8.33 µM. ATG4B cleavage of LC3-PLA2, NBD-HPC fluorescence, 1 h. hit rate 0.51% among 340,000; in the data active means inhibition above about 40%
NadD block = blocks S. aureus nicotinate mononucleotide adenylyltransferase. hit rate 0.78% among 360,000. inhibition, % at 20 µM. purified NadD enzyme, colorimetric absorbance read-out; in the data active means inhibition above about 26%
FAS-TE inh = blocks the thioesterase domain of human fatty acid synthase | recombinant FAS-TE, OMFH fluorogenic substrate, fluorescence endpoint | hit rate 0.67% among 360,000 | P49327 | inhibition, % at 15 µM;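 active means compounds whose normalised, plate-corrected inhibition of enzyme fluorescence in the single-dose primary screen is 50% or more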
Target sequence (P49327 whole entry, looked up, the tested form may be a part): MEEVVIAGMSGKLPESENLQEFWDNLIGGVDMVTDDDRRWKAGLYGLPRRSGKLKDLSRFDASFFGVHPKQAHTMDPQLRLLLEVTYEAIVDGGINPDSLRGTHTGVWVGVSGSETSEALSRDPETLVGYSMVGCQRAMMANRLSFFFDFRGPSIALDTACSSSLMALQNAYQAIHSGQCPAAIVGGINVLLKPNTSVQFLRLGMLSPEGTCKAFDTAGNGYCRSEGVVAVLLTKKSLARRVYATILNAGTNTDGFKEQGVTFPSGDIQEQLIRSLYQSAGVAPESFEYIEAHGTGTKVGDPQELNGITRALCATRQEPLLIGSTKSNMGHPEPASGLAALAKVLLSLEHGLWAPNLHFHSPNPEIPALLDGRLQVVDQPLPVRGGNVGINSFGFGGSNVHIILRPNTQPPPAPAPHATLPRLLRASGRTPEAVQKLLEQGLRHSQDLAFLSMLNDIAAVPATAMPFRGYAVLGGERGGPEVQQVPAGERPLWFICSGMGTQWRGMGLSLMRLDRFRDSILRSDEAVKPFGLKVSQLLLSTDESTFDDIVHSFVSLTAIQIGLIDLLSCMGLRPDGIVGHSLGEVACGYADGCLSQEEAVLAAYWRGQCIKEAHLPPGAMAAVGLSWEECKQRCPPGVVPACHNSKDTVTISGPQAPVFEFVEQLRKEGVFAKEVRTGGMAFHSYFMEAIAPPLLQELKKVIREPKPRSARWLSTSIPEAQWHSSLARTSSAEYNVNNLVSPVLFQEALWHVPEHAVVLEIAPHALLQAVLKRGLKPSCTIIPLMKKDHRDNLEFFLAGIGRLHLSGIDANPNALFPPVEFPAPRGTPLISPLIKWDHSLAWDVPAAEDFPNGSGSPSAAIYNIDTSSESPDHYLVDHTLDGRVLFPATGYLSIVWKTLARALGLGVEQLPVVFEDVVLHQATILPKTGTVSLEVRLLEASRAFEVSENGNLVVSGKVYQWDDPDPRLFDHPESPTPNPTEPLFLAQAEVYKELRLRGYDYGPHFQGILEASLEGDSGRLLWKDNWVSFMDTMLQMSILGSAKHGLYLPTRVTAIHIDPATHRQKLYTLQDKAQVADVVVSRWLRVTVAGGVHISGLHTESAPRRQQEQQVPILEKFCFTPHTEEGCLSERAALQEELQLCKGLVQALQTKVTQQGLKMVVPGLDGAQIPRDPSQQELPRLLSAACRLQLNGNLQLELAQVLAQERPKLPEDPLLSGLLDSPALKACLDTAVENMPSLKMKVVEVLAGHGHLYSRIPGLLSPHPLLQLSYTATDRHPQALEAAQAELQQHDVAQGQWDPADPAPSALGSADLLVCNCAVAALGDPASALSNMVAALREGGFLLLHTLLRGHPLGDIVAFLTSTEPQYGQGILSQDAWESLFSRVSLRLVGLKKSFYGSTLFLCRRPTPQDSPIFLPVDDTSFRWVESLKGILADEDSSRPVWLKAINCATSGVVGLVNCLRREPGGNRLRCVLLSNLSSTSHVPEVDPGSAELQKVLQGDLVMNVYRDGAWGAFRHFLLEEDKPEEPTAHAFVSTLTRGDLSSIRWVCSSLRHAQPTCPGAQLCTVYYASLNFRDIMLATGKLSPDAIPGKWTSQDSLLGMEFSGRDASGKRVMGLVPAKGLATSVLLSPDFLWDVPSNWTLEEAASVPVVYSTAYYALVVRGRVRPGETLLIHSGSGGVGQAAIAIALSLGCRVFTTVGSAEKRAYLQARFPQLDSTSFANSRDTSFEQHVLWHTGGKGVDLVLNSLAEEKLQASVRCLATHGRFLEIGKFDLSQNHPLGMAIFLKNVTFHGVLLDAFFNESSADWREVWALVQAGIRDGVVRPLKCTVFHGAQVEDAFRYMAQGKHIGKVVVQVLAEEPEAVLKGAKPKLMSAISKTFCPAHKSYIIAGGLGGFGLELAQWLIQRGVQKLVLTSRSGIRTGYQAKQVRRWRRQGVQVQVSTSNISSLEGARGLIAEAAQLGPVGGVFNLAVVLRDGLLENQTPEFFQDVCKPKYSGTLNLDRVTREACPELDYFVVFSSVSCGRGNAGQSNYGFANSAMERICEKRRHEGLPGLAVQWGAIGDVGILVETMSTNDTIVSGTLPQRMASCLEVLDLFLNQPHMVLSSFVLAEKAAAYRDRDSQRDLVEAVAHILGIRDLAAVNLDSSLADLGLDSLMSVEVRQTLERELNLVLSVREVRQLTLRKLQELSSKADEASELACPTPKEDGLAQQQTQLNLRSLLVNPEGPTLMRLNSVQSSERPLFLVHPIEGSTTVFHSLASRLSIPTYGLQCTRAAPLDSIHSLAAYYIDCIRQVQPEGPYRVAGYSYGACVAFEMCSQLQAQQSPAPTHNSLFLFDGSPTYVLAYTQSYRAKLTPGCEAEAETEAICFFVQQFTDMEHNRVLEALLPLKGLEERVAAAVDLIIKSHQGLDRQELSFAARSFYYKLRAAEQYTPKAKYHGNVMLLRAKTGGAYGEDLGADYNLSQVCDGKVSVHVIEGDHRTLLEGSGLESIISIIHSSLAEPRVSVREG
NadD inh conf = confirmation of Staphylococcus aureus NadD inhibitors | shares compounds with NadD block | purified S. aureus NadD, colorimetric enzyme assay | inhibition, % at 20 µM | hit rate 13% among 2,000 | AID 624309; in the data active means inhibition mostly above about 42%, no sharp cut-off; inactive means mostly below about 42%
Large screens that a line does not name were inactive (follow-up assays come after a bar, where shown); ! = a repeat was not active. Shown are actives, neighbours in structure and some others; about 3.1% of the full set was active somewhere.

C[C@@H]1NC(=O)c2cc([N+](=O)[O-])cc(I)c2OCC[C@@H](C(N)=O)NC(=O)[C@H](CCCCN)NC1=O	none
N#CCSc1nc2ccc(N3CCCCC3)cc2c(=O)n1Cc1ccccc1	NadD block 41.1 | NadD inh conf inactive
O=C1CS(=O)(=O)N(Cc2cccc(F)c2)c2ccc(Br)cc21	none (no result: Calb FLC)
Cc1cccc(N2CCN(C(=O)c3ccc4nccnc4c3)CC2C)c1 (stereo not given)	none (no result: Calb FLC)
COc1cc2c(cc1OC)C1Cc3ccc(OC)c(OC)c3C[N+]1([O-])CC2 (stereo not given)	none
Cc1ccc2nc3c(cc2c1)CN(Cc1ccco1)C(=NCC1CCCO1)S3 (stereo not given)	NadD block 45.2 | NadD inh conf inactive
Cn1c(=O)[nH]c(=O)c2c1[nH]c(=S)n2CCCc1ccccc1	NadD block 32.4 (no result: SUMO Mot1 rescue) | NadD inh conf inactive
O=C(OCC(=O)c1ccc(Cl)cc1Cl)c1ccc2c(c1)C(=O)N(c1cccc3ncccc13)C2=O	Calb FLC inconclusive, NadD block 42.7 (no result: SUMO Mot1 rescue) | NadD inh conf inactive
CCN(c1ccc(NC(=O)COC(=O)C(C)N=C2NS(=O)(=O)c3ccccc32)cc1)C(C)C (stereo not given)	none (no result: Calb FLC, SUMO Mot1 rescue)
CC(C)C[C@H]1CN([C@@H](CC(C)C)CN2CCC[C@@H]2CN2C(=S)NC[C@@H]2Cc2ccc(O)cc2)C(=S)N1CC1CCCCC1	NadD block 29.7 (no result: Calb FLC, SUMO Mot1 rescue, ATG4B inh) | NadD inh conf inactive
O=C(COC(=O)COc1ccc(Cl)cc1Cl)NC1CCS(=O)(=O)C1 (stereo not given)	none (no result: Calb FLC)
Cc1ccc(C(=O)CCC(=O)OCC(=O)N(CC(C)C)c2c(N)n(Cc3ccccc3)c(=O)[nH]c2=O)cc1	none
CCN=C1NN=C(c2cc(C)n(Cc3ccco3)c2C)CS1	NadD block 37.1 | NadD inh conf inactive
COc1ccc(CCNC(=O)CSCc2ccc(Cl)cc2)cc1OC	none
COc1cc(CCC(=O)Nc2ccc(Br)c(C(F)(F)F)c2)cc(OC)c1OC	none
O=C(C1CCN(S(=O)(=O)c2ccccc2)CC1)N1CCN(c2ccccc2)CC1	none
Cc1cc(SCC(=O)c2cccc([N+](=O)[O-])c2)nc(=O)[nH]1	NadD block 33.1 | NadD inh conf inactive
Cc1cccc(NNC(=O)C2CCC2)c1	none
COc1cccc2cc(/C(C)=N/Nc3nc(-c4cc(C)ccc4C)cs3)c(=O)oc12	NadD block 34.4 | NadD inh conf inactive
CN(Cc1ccccc1)S(=O)(=O)c1ccc(OCC(=O)NCc2ccccn2)cc1	none
CC(=O)n1nc(-c2ccccc2)nc1NCc1cccs1	none
CCCC1=Nc2cc(C(=O)N3CCN(c4ccccn4)CC3)ccc2Sc2ccc(C)cc21	none
Cc1ccc(CNC(=O)c2ccc(N3CCC4(CC3)CC(c3ccccc3)=NO4)c(NC(=O)c3ccc(Cl)c([N+](=O)[O-])c3)c2)cc1	NadD block 36.4 | NadD inh conf inactive
CCc1cc(C(=O)N=Nc2c(O)[nH]c3ccc([N+](=O)[O-])cc23)c2ccccc2n1	none
O=C(Nc1nc2ccc(F)cc2s1)C1CCN(S(=O)(=O)c2cc([N+](=O)[O-])ccc2Cl)CC1	NadD block 35.5 | NadD inh conf inactive
Fc1ccc(-c2nc3c4ccccc4ccn3c2Cc2ccccc2C(F)(F)F)cc1	none (no result: Calb FLC, SUMO Mot1 rescue, ATG4B inh)
CC1CCc2c(sc3ncnc(SCC(=O)N(C)C4CCS(=O)(=O)C4)c23)C1 (stereo not given)	none (no result: Calb FLC)
CC(=O)Cc1nsc(NC(=O)c2ccc(-c3cccc(C(F)(F)F)c3)o2)n1	Calb FLC inconclusive
COc1ccc(N2CCN(C(=O)COC(=O)CSc3ccccc3)CC2)cc1	none (no result: Calb FLC, SUMO Mot1 rescue)
Nc1c(C(=O)O)sc2nc(-c3ccccc3)cc(-c3ccc(F)cc3)c12	NadD block 35 | NadD inh conf inactive
COc1ccc(Nc2nc(-c3cc4cccc(OC)c4oc3=O)cs2)cc1	NadD block 44.4 | NadD inh conf inactive
CC(C)(C)c1ccc(NC(=O)c2ccc3c(c2)S(=O)(=O)c2ccccc2C3=O)cc1	NadD block 27.9 | NadD inh conf inactive
O=C(Nc1ccc(N2CCCC2)cc1)c1ccccc1[N+](=O)[O-]	NadD block 26.7 | NadD inh conf inactive
CN1CCN(C(=O)c2ccc(-c3ccc(F)c(F)c3)c3ccoc23)CC1	none (no result: Calb FLC, SUMO Mot1 rescue, ATG4B inh)
Cc1ccccc1C(=O)N=c1ccn(-c2nc3ccccc3nc2NS(=O)(=O)c2ccc(F)cc2)cc1	NadD block 30 | NadD inh conf 56
COc1ccc(NC(=S)N2CCCN(Cc3cc(C)ccc3C)C2)cc1	none (no result: SUMO Mot1 rescue)
Cc1cc(C)c2nc(NNC(=O)c3cc(=O)c4ccccc4o3)sc2c1	NadD block 58.7 | NadD inh conf 62.2
CCC(=O)N1CCC2(CC1)Oc1ccc(Cl)cc1C(=O)C21CC(c2ccccc2)=NO1 (stereo not given)	none
Cn1c(Cl)c(/C=N/OC(=O)c2ccccc2Cl)c2ccccc21	none
COCCn1c(C)cc(C2=NNC(=Nc3ccccc3)SC2)c1C	NadD block 35.7 | NadD inh conf inactive
CC1CC(NC(=O)c2c(O)nc3sccn3c2=O)CC(C)(C)C1 (stereo not given)	NadD block 34.9 | NadD inh conf inactive
CCc1nnc(NCC(=O)N2CCc3ccccc32)s1	NadD block 44.8 | NadD inh conf inactive
Cc1ccc(C(=O)c2oc3ccccc3c2NC(=O)c2cc(-c3cc(C)ccc3O)n[nH]2)cc1	NadD block 39.5 | NadD inh conf inactive
CCN(Cc1nc2ccccc2c(=O)[nH]1)C(=O)c1cccc(S(=O)(=O)N2CCc3ccccc32)c1	none (no result: Calb FLC)
Cc1ccc(CNC(=O)c2ccc(N3CCC4(CC3)CC(c3cccc(Br)c3)=NO4)c(NC(=O)c3c(Cl)cccc3Cl)c2)cc1	NadD block 33.4 (no result: Calb FLC) | NadD inh conf inactive
O=C(CN1CCc2ccccc21)Nc1ccc2c(c1)OCO2	NadD block 56.4 | NadD inh conf inactive
CC(NC(=O)c1ccc(S(=O)(=O)NCc2ccco2)cc1)c1ccc(F)cc1 (stereo not given)	none (no result: Calb FLC)
COc1ccc(NS(=O)(=O)c2ccc(NC(=S)NC(=O)/C=C/c3ccccc3)cc2)nn1	NadD block 48.4 | NadD inh conf 54.3
COc1ccc(C2=NOC(Cn3nc(-c4ccccc4)cc3C(=O)NCc3cccc(Br)c3)C2)cc1 (stereo not given)	none (no result: Calb FLC)
C#Cc1ccc([C@@H]2C=C(C(=O)NCc3ccccc3)O[C@H](OCCCCO)C2)cc1	NadD block 39.1 | NadD inh conf inactive
O=c1oc2ccc3ccccc3c2cc1-c1nnc(-c2cccs2)o1	NadD block 50 (no result: SUMO Mot1 rescue) | NadD inh conf inactive
CCC(C)(C)NC(=O)C(c1ccc(OC)cc1)N(C(=O)CCC(=O)Nc1cc(C)on1)c1cc(OC)ccc1OC (stereo not given)	none
